Compounds with a hit are over-represented: about 2.4% of the library has one in this group of screens.
POLK inh = DNA polymerase kappa (human) inhibition | Potency, µM (highest dose often 107 µM), for inactives: at the top dose activity, negative = inhibition, hits mostly inhibitors | Q9UBT6 | purified Pol kappa, fluorescent DNA synthesis assay, 10 min | hit rate 0.53% among 400,000; also: % is scaled to controls: 0 for no effect and ±100 for the full control effect
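Inhibition of 10 nM Pol kappa is measured by a fluorescent read-out at 0 and 10 min following addition of 50 nM substrate (final), with a 15-min room-temperature compound preincubation.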
POLB inh = blocks human DNA polymerase beta activity; P06746; Pol beta primer extension/strand displacement, fluorescence kinetic; Potency, µM (series often up to 114 µM), for inactives: top-dose activity change, negative = inhibition, most hits filed as inhibitors; hit rate 1.3% among 340,000; also: % is scaled to controls: 0 for no effect and ±100 for the full control effect
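Reaction started by 50 nM substrate onto compound-treated Pol beta (10 nM, 15 min preincubation, room temperature); plates read at 0 min and 10 min. Normalized concentration-effect data fitted by four-parameter Hill equation.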
TDP1 block = inhibitors of human tyrosyl-DNA phosphodiesterase TDP1; Q9NUW8; recombinant TDP1, AlphaScreen DNA substrate cleavage; Potency, µM (series often up to 130 µM), for the others: at the highest dose activity change, negative = inhibition, usual class: inhibitors; hit rate 0.28% among 350,000; AID 485290; also: % is scaled to controls: 0 for no effect and ±100 for the full control effect; nearly all actives have a fitted effect of over 40% in size
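AlphaScreen read-out: signal falls as enzyme removes the 3' tyrosine-FITC from a 5'-biotinylated DNA oligo (15 nM, 5 min, RT). Enzyme was E. coli-made recombinant Tdp1 at 1 nM, exposed to compound for 15 min beforehand; beads 10 ug/ml, 10 min.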
Pol eta inh = DNA polymerase eta (human) inhibition | Q9Y253 | Potency, µM (top dose mostly 114 µM), inactives show at the highest dose activity change, negative = inhibition, usual class: inhibitors | hit rate 1.2% among 390,000 | recombinant Pol eta, fluorescent DNA replication assay; also: % is scaled to controls: 0 for no effect and ±100 for the full control effect
Target sequence (Q9Y253 whole entry, looked up): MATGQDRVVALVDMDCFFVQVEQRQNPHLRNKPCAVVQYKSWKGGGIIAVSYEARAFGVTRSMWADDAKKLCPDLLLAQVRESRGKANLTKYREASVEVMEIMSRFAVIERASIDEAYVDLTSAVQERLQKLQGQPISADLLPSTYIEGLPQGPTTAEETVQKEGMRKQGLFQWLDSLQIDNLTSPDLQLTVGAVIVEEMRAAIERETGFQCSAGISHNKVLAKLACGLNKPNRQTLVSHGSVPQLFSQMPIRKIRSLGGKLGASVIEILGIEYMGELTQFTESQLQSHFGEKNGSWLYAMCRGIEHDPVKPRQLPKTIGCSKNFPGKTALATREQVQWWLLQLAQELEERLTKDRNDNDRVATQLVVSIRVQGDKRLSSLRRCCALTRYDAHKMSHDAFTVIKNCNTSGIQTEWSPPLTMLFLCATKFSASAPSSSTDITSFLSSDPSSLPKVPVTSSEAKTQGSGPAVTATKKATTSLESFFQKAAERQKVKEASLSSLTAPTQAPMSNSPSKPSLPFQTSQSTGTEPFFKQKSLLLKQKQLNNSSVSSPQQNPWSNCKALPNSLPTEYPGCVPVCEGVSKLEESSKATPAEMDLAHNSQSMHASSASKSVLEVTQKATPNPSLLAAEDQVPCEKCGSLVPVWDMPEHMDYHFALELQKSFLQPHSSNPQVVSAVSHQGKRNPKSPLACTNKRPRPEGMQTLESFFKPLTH
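Fluorescent replication assay: 50 nM final substrate added after a 15 min room-temperature compound preincubation with 10 nM enzyme. Signal taken at 0 min and again at 10 min.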
POLI inh = inhibitors of human DNA polymerase iota. Pol iota fluorescent replication assay, 10 min. Potency, µM (highest dose often 115 µM), for the others: at the highest dose activity, negative = inhibition, actives largely listed as inhibitors. hit rate 1% among 390,000. AID 588590
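Pol iota at 10 nM preincubated 15 min with compounds at room temperature; reaction started with fluorescent substrate, 50 nM final. Fluorescence read kinetically at 0 and 10 min; buffer-only wells as negative control.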
* = called active by the depositor; ? = inconclusive; . = not tested or not shown; ! = repeats disagree; [ ] = remark or other dose. Calls follow the shape of the dose curve; as a rule, active = well fitted curve in the direction sought with a large enough effect; inconclusive = small, poorly fitted or top-dose-only effect, or another doubt; inactive = no such curve, though single readings can be large; an effect the other way counts as inactive or inconclusive. Potency is read from the fitted curve at half-maximal effect.

SMILES | POLK inh | POLB inh | TDP1 block | Pol eta inh | POLI inh
CC(=O)N1CCOc2ccc(S(=O)(=O)NCc3ccc(F)cc3)cc21 | -42% | 100µM* | 45µM* | 56µM* | 71µM*
Cc1ccc2nc(CSc3nnc(Nc4ccccc4F)s3)cc(=O)n2c1 | -12% | 22µM* | ? | -31% | ?
Cn1c(=O)oc2cc(S(=O)(=O)NCCC(=O)Nc3ccc4c(c3)OCCO4)ccc21 | -30% | -3% | 0% | -27% | ?
Cc1ccc(CN2C(=O)c3ccccc3C2C(=O)NC2CCCCCC2)cc1 (centres undefined) | 3% | -10% | 5% | -20% | 19%
S=c1[nH]nc(-c2ccc(Cl)cc2)n1/N=C/c1ccco1 | -11% | -1% | 7% | 7% | 8%
COc1ccc(NC(=O)COC(=O)c2cc3c(s2)CCC3)cc1 | ? | . | 14µM* | 45µM* | 32µM*
NC(=O)CSc1nnc(NC(=O)C2CC(=O)N(c3ccc(F)cc3)C2)s1 (centres undefined) | -5% | 1% | 4% | 50µM* | 6%
Cc1ccc(NC(=O)NNC(=O)c2cc3ccccc3cc2O)cc1C | -24% | ? | -3% | -16% | ?
O=C(Cc1cccs1)N/N=C/C=C\c1ccco1 | ? | ? | -1% | 50µM* | ?
O=C1CCCC2=C1C1(CCSCC1)N=C(Nc1nc3ccccc3o1)N2 | . | . | 0% | . | .
CCOC(=O)c1ccccc1NS(=O)(=O)c1ccccc1 | -17% | 20% | -3% | -9% | -23%[58.9 µM]
CN(C)/C=C/C(=O)c1ccc2noc(-c3ccccc3)c2c1 | -18% | ? | . | ? | 79µM*
COc1ccc(C(=O)NCC(=O)OC(C(=O)Nc2cc(C(F)(F)F)ccc2Cl)c2ccccc2)cc1OC (centres undefined) | . | . | 0% | . | .
Cc1ccc(NC(=O)CSc2nc3ccccc3c3nc(CCc4c(C)n[nH]c4C)nn23)cc1F | -18% | 5% | 79µM* | ? | ?
Cc1[nH]n(-c2ccc(Br)cc2)c(=O)c1C=Nc1ccc(S(=O)(=O)Nc2nccs2)cc1 | -17% | ? | 9% | 45µM* | ?
CCc1nnc(N/N=C/c2ccc(O)c(OC)c2)n1N | -6% | 18% | . | 3% | 8.9µM*
O=C(Nc1ccc(-c2nc3cc(NC(=O)c4cccs4)ccc3o2)cc1)c1cccs1 | -6% | 6% | 4% | -18% | 15%
NC(=O)[C@@H]1CCCNc2c(I)cc([N+](=O)[O-])cc2C(=O)N[C@@H](CCC(=O)O)C(=O)N[C@@H](CO)C(=O)N1 | 9% | 5% | 0% | -3% | 5%
Cc1ccccc1C(=O)Nc1nc2nc(-c3ccccc3)cc(=O)n2[nH]1 | -10% | -29% | 7% | 9% | 1%
Cc1cc(O)c(C=O)c2c1C(=O)Oc1c(C)c(O)c3c(c1O2)C(O)OC3=O (centres undefined) | 10µM* | . | 7.9µM* | . | .
CN1/C(=C/c2cccc[n+]2C)Sc2ccccc21 | -8% | 32µM* | . | 2% | ?
Cc1ccc2oc(=O)n(CCNC(=O)Nc3ccc(C)c(F)c3)c2c1 | -1% | 3% | 7% | 11% | 6%
O=C1CNC(=O)/C(=C/c2ccco2)N1 | 79µM* | -15% | . | -1% | ?
COc1cc(C(=O)NCC(c2ccc3c(c2)OCO3)N2CCOCC2)cc(OC)c1OC (centres undefined) | -7%[60.1 µM] | 2% | 5% | 1% | -9%
CCOc1ccccc1CNC(=O)c1cc2c(=O)n(Cc3ccccc3)ccc2nc1C | -10% | 25µM* | 8% | -5% | ?
SMILES | POLK inh | POLB inh | TDP1 block | Pol eta inh | POLI inh
O=C(O)c1cc(N=Nc2ccc(-c3ccc(N=Nc4ccc(O)c(C(=O)O)c4)cc3)cc2)ccc1O | 6µM* | . | ? | . | .
O=C1CCc2cc(S(=O)(=O)Nc3cc(F)cc(Cl)c3)c(F)cc2N1 | . | . | -1% | . | .
CCCCn1c(SCC(=O)NCc2ccco2)nnc1-c1ccco1 | -13% | 48% | 5% | -7% | 2%
C/C(=N\Nc1ccc(Cl)c(C(=O)O)c1)c1ccc(N2CCOCC2)cc1 | ? | -8% | . | 28µM* | ?
Cc1cc(=O)oc2cc(OCc3ccc(C(=O)OCC(=O)N(C)C4CCS(=O)(=O)C4)cc3)ccc12 (centres undefined) | -12% | ? | -5% | -17% | -11%
CCC(C)C(N)C1=NC(C(=O)N[C@@H](CC(C)C)C(=O)N[C@H](CCC(=O)[O-])C(=O)N[C@H](C(=O)N[C@H]2CCCCNC(=O)[C@H](CC(N)=O)NC(=O)[C@@H](CC(=O)[O-])NC(=O)[C@H](Cc3cnc[nH]3)NC(=O)[C@@H](Cc3ccccc3)NC(=O)[C@H]([C@@H](C)CC)NC(=O)[C@@H](CCCN)NC2=O)[C@@H](C)CC)CS1.[Zn+2] (some centres undefined) | ? | . | . | ? | 0.89µM*
C#CCOCCOCCOCCNc1nc(N2CCN(C(=O)CCCCCCCCCCNC(=O)Cn3cc(C[C@@H](C)O)nn3)CC2)nc(N2CCN(C(=O)CCCCCCCCCCNC(=O)[C@@H]([C@H](C)CC)n3cc(CCCCCN)nn3)CC2)n1 | 15% | . | 11% | 89µM* | ?
COc1ccccc1CNC(=O)CCc1c(C)nn(-c2ccc(N3CCCCC3)nn2)c1C | 21% | 0% | 10% | -12% | -12%
O=C(O)c1ccc(CSc2nnnn2-c2ccc(F)cc2)cc1 | -16% | -2% | . | -3% | -11%
CSc1ccc(CCNC(=O)CCc2c(C)nc3c(-c4ccccc4)c(C)nn3c2C)cc1 | -10% | 4% | 9% | -21% | 34%
CC(=O)C1=C(c2ccccc2)NC(=O)NC1c1ccc2c(c1)OCO2 (centres undefined) | -6% | 9% | . | 11% | 105%
O=C(O)c1ccc2nc3c(nc2c1)-c1ccccc1C3=O | -18% | -3% | -2% | 22µM* | 111%
COc1ccc(NC(=O)NNC(=O)COc2ccc([N+](=O)[O-])c(C)c2)cc1OC | -4% | 50µM* | 2% | -16% | 34%
COc1ccc(C(=O)N(Cc2sccc2C)C2CCS(=O)(=O)C2)cc1Cl (centres undefined) | 14% | 20% | 9% | . | 21%
CC(/C=C/c1ccco1)=N/NC(=O)c1ccccc1Cl | -1% | 2% | 3% | ? | -14%
O=S(=O)(c1ccc(-c2ccon2)s1)N1CCN(c2ccncc2)CC1 | -6% | 13% | . | -35% | 40µM*
Cc1ccccc1OCC(=O)NCC(=O)OCc1ccc2ccccc2c1 | 6% | . | 3% | . | 31%
CC(=O)c1cccc(NC(=O)CSc2nc(C3CC3)nc3ccccc23)c1 | -35% | ? | -5% | -18% | 25µM*
Cn1cnnc1SCC(=O)N1N=C2/C(=C/c3ccco3)CCCC2C1c1ccco1 (centres undefined) | 5% | 1% | -9% | -9% | ?
CC(=O)Nc1ccc(/C=C/c2sc3ccccc3[n+]2CCCCI)cc1 | 45µM* | . | . | . | 79µM*
CCc1nnc(N/N=C/c2cccs2)n1N | -10% | 34% | 8% | -11% | 22µM*
COc1cc(N2Cc3ccccc3C2)ccc1C=O | -23% | 11µM* | . | ? | ?
c1ccn2cc(-c3ccc4c(c3)OCO4)cc2c1 | -36% | 40µM* | 3% | -14% | 45µM*
COc1ccc2c(c1)Cc1sc(NC(=O)c3ccccc3)nc1-2 | -11% | 7% | 8% | 16% | 16µM*
COC/C=C/C1=CC2=CC(=O)C(C)(OC(=O)c3cnc4ccccc4n3)C(=O)C2=CN1c1ccc(CO)cc1 (centres undefined) | . | 1.8µM* | . | . | .
CCc1ccc(S(=O)(=O)/N=C2\C=C(Nc3ccc(O)cc3)C(=O)c3ccccc32)cc1 | -23% | ? | 13% | ? | 13µM*

Source: PubChem BioAssay (National Center for Advancing Translational Sciences (NCATS))
